The source of these data is the supplement of paper PMC11417369.

± gives the standard deviation of the averaged measurements. Whole data set: some 25,000 sequences, median “ln(normalized median fluorescence intensity)” near 10, cut for the highest 2% near 12. The sample holds the highest values, similar sequences and a random draw of the others, so the mix is not that of the screen.

The test has as its system PfAP2-G AP2 domain (GST-tagged). Briefly: gcPBM binding intensity (ln(normalized median fluorescence intensity)); higher = stronger DNA binding. Summed up:
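An Agilent 4 × 180k array of primer-extended double-stranded 36-bp intergenic genomic probes, with negative controls, was incubated for 1 h with GST-tagged P. falciparum DNA-binding domains expressed in E. coli. Alexa488 anti-GST antibody detected bound protein, scanned at 488 nm. Binding intensity is the highest Masliner-normalised natural-log median intensity across replicate spots of either probe orientation.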
Regarding “ATATACACACAAAAACGTACACATATATATATGTAT [XGTACX_site2673]”, the “gcPBM binding intensity (ln)” value was found to be 11.7 ± 0.86. For the sequence “ATTTATATTACAAAAAGTACACACATAAATAAATAC [XGTACX_site1827]”, the “gcPBM binding intensity (ln)” value was 11.6 ± 0.92. Take “AATAATTTAATACATACACACGTATATCTTTTTTTT [CACACA_site8632]”: the “gcPBM binding intensity (ln)” value is 9.955 ± 0.078. For “AATTTACATATATATTGTACATTTATGTATATATAT [XGTACX_site4186]”, the “gcPBM binding intensity (ln)” value stood at 10.7 ± 0.52. As for “TTAAAAATGTGTGTGCGTACATAATATTTCGAAAAA [XGTACX_site8197]”, the “gcPBM binding intensity (ln)” value came out at 11.6 ± 1. For the sequence “TAGTATAAAATTATGTGTACACAAATATAACTTTTC [XGTACX_site5971]”, the “gcPBM binding intensity (ln)” value was 11.6 ± 0.78. As for “GCTTTTAAAATAATTGGTACACATGTATAAATTCAA [XGTACX_site2327]”, the “gcPBM binding intensity (ln)” value is 11.1 ± 0.69. With “ATAAAAAAAATAAAAAGTACAAAAAAAAAAAATGGA [XGTACX_site136]” the figure was 11.3 ± 0.71; with “TGTTAATAAAGGTGTACACAAAATAAAAAAAATTAT [CACACA_site4288]”, 11.7 ± 0.92. With “GAAAAAGACAAAAGGTGTACAATATGAAATATATAT [XGTACX_site373]” the figure was 11.5 ± 0.86; with TTTCTTTTTAAATAGGTGCATATTTTTATAAATATA, 10.1 ± 0.38. With “ATAAAAAAAAAAAAAAGTACACATATAAAAGTATTG [XGTACX_site8265]” the figure was 11.6 ± 0.91; with “TTTAAATATATTCAATCACACACATTCGTTTTTTTT [CACACA_site7962]”, 9.77 ± 0.24; with “TATACATTTATGTACACACACATATCTGTATATTTA [CACACA_site5617]”, 11.5 ± 0.97. As for CATTATTCATTTTGGATGCACTGACAGAAAAATGGT, the “gcPBM binding intensity (ln)” value amounted to 10.4 ± 0.18. Take “GTAATTTTAAAGAAAAGTACACATTTATTAATTATT [XGTACX_site4468]”: the “gcPBM binding intensity (ln)” value was determined as 11.5 ± 1.2.

In the case of “TTCTTTAAAATATTATGTACACATTGCGAACAGTTT [XGTACX_site5418]”, the “gcPBM binding intensity (ln)” value was determined as 11.7 ± 1. With “TGCATGCATTATCATAGTACATATAATGTTGTATAA [XGTACX_site2775]” the figure was 10.7 ± 0.45. Turning to “TATAAATAAATGTGTACACACATTAAAATCAAACGT [CACACA_site2340]”, the “gcPBM binding intensity (ln)” value was determined as 11.7 ± 0.96. With “AATTATTTTAGAAACACACAAATTAGAAAAAACATA [CACACA_site7673]” the figure was 10.2 ± 0.24. “TGTAATATGAAATGTGTACACACGCACCCACAAAAA [CACACA_site8948]”: the “gcPBM binding intensity (ln)” value was determined as 11.6 ± 1.

Take “ATGTTTTATAAAAGGCGTACACATATGCTTAAGTAA [XGTACX_site6232]”: the “gcPBM binding intensity (ln)” value amounted to 11.8 ± 0.94. With “ATATATATATAAAGGAGTACATACATTAAAAAAAAA [XGTACX_site1095]” the figure was 11.7 ± 1. With “AAAAAAAAAAAAAAGAGTACACAGACGTTCAAAGGT [XGTACX_site7566]” the figure was 11.7 ± 0.77; with “GACTTTTCATTTATAGTGCAAGTTTTTTTTTTTTTT [GTGCAC_site9698]”, 10.1 ± 0.23; with “TTCATTCAAATCCAAGCATGCTTTATTAAAAAATTA [TGCATGCA_site567]”, 9.84 ± 0.26. For “AACGATATATGTACTACACACATTATGTCATCCTAT [CACACA_site2464]”, the “gcPBM binding intensity (ln)” value was 11.5 ± 0.83. “TATGTATTCATATGTTGTACATTATATATAATAAGT [XGTACX_site6589]”: the “gcPBM binding intensity (ln)” value amounted to 11.2 ± 0.79. With “ATGAAAATTATAAAGTGTACATATAGAAACATTTAC [XGTACX_site8047]” the figure was 11.4 ± 0.99. As for “TTAAGTATTTTACGTACACACTTATAAATGTACAGG [CACACA_site6012]”, the “gcPBM binding intensity (ln)” value amounted to 11.7 ± 0.93.

Take “TATAATGAACATATGTGTACATATATTTTTTAAATT [XGTACX_site8736]”: the “gcPBM binding intensity (ln)” value was determined as 11.4 ± 0.72. With “GTATTATAAAAAGGAAGTACATATATACATATTATA [XGTACX_site1271]” the figure was 11.3 ± 0.75; with “AGCTCATGCAGGTGTACACAAAAAGAAAAAAAATAA [CACACA_site4828]”, 11.7 ± 0.86; with “TATATATATATATATACATGCATACATATACATACA [TGCATGCA_site897]”, 10 ± 0.22. With “AATAATTGTTAAAGGTGTACAATACGTATGTAAGAA [XGTACX_site1328]” the figure was 11.5 ± 0.95; with “ATCTCTTAAATTTTACGTACTTATTTTATCTTCTTA [XGTACX_site8877]”, 11.2 ± 0.67.

Consider “TATAAATTTTTATTTACATGCAGTTATTATTTCCAT [TGCATGCA_site41]”, for which the “gcPBM binding intensity (ln)” value was determined as 10 ± 0.18.
